The values that follow come from PubChem BioAssay (Tox21).

A short description of assay [1]: qHTS assay to identify small molecule that activate the aryl hydrocarbon receptor (AhR) signaling pathway - cell viability counter screen (AID 743086).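 Note: HepG2 liver cells carrying the AhR DRE luciferase reporter; series mostly up to about 70 µM; nearly all actives have a fitted effect of over 45% in size.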 The essentials: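 HepG2-AhR-luc (HG2L7.5c1) cells, 4000/well, were preincubated 5 h at 37C, exposed to compound in qHTS format for 24 hr at 37C, then given CellTiter-Fluor for 30 min; viability was read as fluorescence in the reporter wells.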
In general terms: Quantitative high-throughput screening tests each substance at several concentrations.

Assay [2] can be described thus: qHTS assay to identify small molecule antagonists of the peroxisome proliferator-activated receptor gamma (PPARg) signaling pathway - cell viability counter screen (AID 743194). Note: nearly all actives have a fitted effect of over 55% in size. Note: potency is the fitted concentration of half-maximal effect. The essentials:
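PPARg-UAS-bla HEK293H cells were plated, rested 5 h at 37 C, then treated with compounds plus rosiglitazone (50 nM final) for 17 h at 37 C; viability was then read by CellTiter-Glo luminescence after 30 min at room temperature.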

A short description of assay [3]: qHTS assay for small molecule agonists of the antioxidant response element (ARE) signaling pathway - cell viability counter screen (AID 743203; calls by dose curve; note: nearly all actives have a fitted effect of over 55% in size; note: potency is the fitted concentration of half-maximal effect). In a few lines: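 Cells (ARE-bla HepG2, 2,000/well) receive DMSO-dissolved compounds after a 5 hrs rest. Plates incubate 16 hrs at 37C/5% CO2. CellTiter-Glo luminescence is then recorded after 30 min at room temperature.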

Assay [4] is described as follows: qHTS assay for small molecule activators of the heat shock response signaling pathway - cell viability counter screen (AID 743209). Note: nearly all actives have a fitted effect of over 50% in size. Note: potency is the fitted concentration of half-maximal effect. The essentials:
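Quantitative HTS format, Tox21 10K library. HeLa cells carrying an HSE-driven beta-lactamase reporter were treated 5 h at 37 C, then assessed for viability by CellTiter-Glo luminescence.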

Assay [5] is described as follows: qHTS assay to identify small molecule agonists of the peroxisome proliferator-activated receptor delta (PPARd) signaling pathway - cell viability counter screen (AID 743211). Note: nearly all actives have a fitted effect of over 55% in size. Note: potency is the fitted concentration of half-maximal effect. The essentials: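 Following 5 h plating at 37 C and 5% CO2, PPARd UAS-bla HEK293H cells took up test compounds for 17 h. Viability was quantified by luminescence 30 min after CellTiter-Glo addition at room temperature.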

A short description of assay [6]: qHTS assay to identify small molecule antagonists of the peroxisome proliferator-activated receptor delta (PPARd) signaling pathway - cell viability counter screen (AID 743213). Note: nearly all actives have a fitted effect of over 50% in size. Note: potency is the fitted concentration of half-maximal effect. In a few lines: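 PPARd-bla HEK293H cells (3000/well) got compound plus 300 nM L165041 agonist for 17 h at 37 C. Viability in the same wells came from CellTiter-Glo luminescence after 30 min at room temperature.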

Assay [7] is described as follows: qHTS assay to identify small molecule agonists of the farnesoid-X-receptor (FXR) signaling pathway - cell viability counter screen (AID 743218). Note: nearly all actives have a fitted effect of over 45% in size. Note: potency is the fitted concentration of half-maximal effect. In a few lines:
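In GeneBLAzer FXR-UAS-bla HEK 293T cells, compounds act for 16 h at 37 C. Cell viability is then scored in the reporter wells by CellTiter-Glo, 30 min at RT, luminescence.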

The target in assay [8] is Bile acid receptor (Homo sapiens) (UniProt Q96RI1). Nature of the assay: qHTS assay to identify small molecule agonists of the farnesoid-X-receptor (FXR) signaling pathway (AID 743220; active = well fitted activation curve with a large enough effect in the signal ratio in the repeat runs, not every such curve was filed as active; the % refers to the signal ratio; note: potency is the fitted concentration of half-maximal effect). In a few lines: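 Beta-lactamase reporter under UAS control in GeneBLAzer FXR HEK 293T cells (5000/well) measured with LiveBLAzer FRET substrate after 2 h at room temperature. Compound exposure lasted 16 h at 37C.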
Sequence of Bile acid receptor (Homo sapiens) (Q96RI1 whole entry, looked up): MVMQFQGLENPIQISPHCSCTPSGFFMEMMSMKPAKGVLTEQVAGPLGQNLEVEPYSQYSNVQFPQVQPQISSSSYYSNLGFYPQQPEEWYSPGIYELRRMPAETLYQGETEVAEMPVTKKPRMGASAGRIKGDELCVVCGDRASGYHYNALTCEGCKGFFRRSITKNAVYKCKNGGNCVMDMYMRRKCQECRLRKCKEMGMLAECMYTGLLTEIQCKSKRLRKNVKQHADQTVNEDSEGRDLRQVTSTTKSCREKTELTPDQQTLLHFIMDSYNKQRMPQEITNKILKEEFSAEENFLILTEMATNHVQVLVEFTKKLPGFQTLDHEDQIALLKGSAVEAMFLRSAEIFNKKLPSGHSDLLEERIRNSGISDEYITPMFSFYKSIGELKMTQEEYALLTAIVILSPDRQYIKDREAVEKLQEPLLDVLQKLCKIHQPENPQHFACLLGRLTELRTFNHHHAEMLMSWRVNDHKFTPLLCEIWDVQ

Assay [9] can be described thus: qHTS assay to identify small molecule antagonists of the farnesoid-X-receptor (FXR) signaling pathway - cell viability counter screen (AID 743221; active = well fitted cell-killing curve with a large enough effect in the repeat runs, not every such curve was filed as active; note: nearly all actives have a fitted effect of over 50% in size; note: potency is the fitted concentration of half-maximal effect). The essentials: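 Compound effects on cell number were measured as CellTiter-Glo luminescence in HEK 293T cells expressing FXR-UAS-bla, after 16 h at 37 C with 50 uM CDCA (final).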
Assay [10] has as its target Vitamin D3 receptor (Homo sapiens) (UniProt P11473). Nature of the assay: qHTS assay to identify small molecule agonists of the vitamin D receptor (VDR) signaling pathway (AID 743222; calls by dose curve; note: potency is the fitted concentration of half-maximal effect). In a few lines: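 Agonist activity measured in VDR-bla reporter cells. Exposure 16 h, 37C, 5% CO2; detection by B/G FRET substrate, 2 h RT.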
Assay [11] has the same target. Nature of the assay: qHTS assay to identify small molecule antagonists of the vitamin D receptor (VDR) signaling pathway (AID 743223; active = well fitted inhibition curve with a large enough effect in the signal ratio in the repeat runs, not every such curve was filed as active; the % refers to the signal ratio). In a few lines:
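Beta-lactamase activity in VDR-bla cells is measured by FRET substrate fluorescence (2 h, room temperature) after cells spend 16 h at 37C with test compound and 3 nM final 1alpha,25-dihydroxyvitamin D3.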

A short description of assay [12]: qHTS assay for small molecule agonists of the antioxidant response element (ARE) signaling pathway (AID 743202; active = well fitted activation curve with a large enough effect in the signal ratio in the repeat runs, not every such curve was filed as active; the % refers to the signal ratio). The essentials:
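Compounds delivered in DMSO to ARE-bla HepG2 cells (2,000 cells/well, pre-incubated 5 h) and left 16 h at 37 C. LiveBLAzer B/G FRET substrate then added for 2 h at RT before fluorescence reading.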

Assay [13] is described as follows: qHTS assay for small molecule activators of the heat shock response signaling pathway (AID 743210; active = well fitted activation curve with a large enough effect in the signal ratio in the repeat runs, with a control signal flat, not every such curve was filed as active; the % refers to the signal ratio;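 note: HeLa cells with beta-lactamase reporter driven by heat shock elements; series mostly up to about 63 µM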). The essentials:
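Reporter gene assay: HeLa cells stably bearing an HSE-bla construct, compound treatment 5 h at 37 C, LiveBLAzer substrate 2.5 h at RT, fluorescence intensity.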

Assay [14] deals with Peroxisome proliferator-activated receptor delta (Homo sapiens) (UniProt Q03181). Nature of the assay: qHTS assay to identify small molecule antagonists of the peroxisome proliferator-activated receptor delta (PPARd) signaling pathway (AID 743215; active = well fitted inhibition curve with a large enough effect in the signal ratio in the repeat runs, not every such curve was filed as active; the % refers to the signal ratio;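 note: cells stimulated with agonist L165041 at 300 nM final during compound exposure; series mostly up to about 62 µM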). In a few lines: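 Antagonist-mode beta-lactamase reporter screen: HEK293H cells with UAS-bla under PPARd control, stimulated by 300 nM L165041 (final) alongside test compound for 17 h at 37 C, then FRET fluorescence after 2 h substrate incubation.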
Sequence of Peroxisome proliferator-activated receptor delta (Homo sapiens) (Q03181 whole entry, looked up): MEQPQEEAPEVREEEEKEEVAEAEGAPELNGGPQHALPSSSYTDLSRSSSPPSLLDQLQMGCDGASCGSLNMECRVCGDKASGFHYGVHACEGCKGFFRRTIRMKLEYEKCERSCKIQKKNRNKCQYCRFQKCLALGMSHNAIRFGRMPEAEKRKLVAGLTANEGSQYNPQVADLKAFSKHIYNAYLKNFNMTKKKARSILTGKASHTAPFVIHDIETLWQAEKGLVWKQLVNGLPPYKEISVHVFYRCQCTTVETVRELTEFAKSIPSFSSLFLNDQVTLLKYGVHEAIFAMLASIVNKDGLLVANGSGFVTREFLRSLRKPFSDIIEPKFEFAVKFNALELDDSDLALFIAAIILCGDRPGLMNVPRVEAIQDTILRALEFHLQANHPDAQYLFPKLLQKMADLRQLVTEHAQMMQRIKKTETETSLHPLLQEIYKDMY

For assay [15], the target named is Aryl hydrocarbon receptor (Homo sapiens) (UniProt P35869). The experiment in a line: qHTS assay to identify small molecule that activate the aryl hydrocarbon receptor (AhR) signaling pathway (AID 743085).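 For activation: HG2L7.5c1 human HepG2 liver cells with stably integrated DRE-driven firefly reporter; series mostly up to about 70 µM.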 Note: nearly all actives have a fitted effect of over 15% in size. Note: potency is the fitted concentration of half-maximal effect. The essentials: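 Measured in HG2L7.5c1 cells: CellTiter-Fluor signal (30 min incubation, 37C) for viability, then luciferase luminescence (30 min, room temperature). Compound contact time was 24 h at 37C, following a 5 h pre-incubation.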
Sequence of Aryl hydrocarbon receptor (Homo sapiens) (P35869 whole entry, looked up): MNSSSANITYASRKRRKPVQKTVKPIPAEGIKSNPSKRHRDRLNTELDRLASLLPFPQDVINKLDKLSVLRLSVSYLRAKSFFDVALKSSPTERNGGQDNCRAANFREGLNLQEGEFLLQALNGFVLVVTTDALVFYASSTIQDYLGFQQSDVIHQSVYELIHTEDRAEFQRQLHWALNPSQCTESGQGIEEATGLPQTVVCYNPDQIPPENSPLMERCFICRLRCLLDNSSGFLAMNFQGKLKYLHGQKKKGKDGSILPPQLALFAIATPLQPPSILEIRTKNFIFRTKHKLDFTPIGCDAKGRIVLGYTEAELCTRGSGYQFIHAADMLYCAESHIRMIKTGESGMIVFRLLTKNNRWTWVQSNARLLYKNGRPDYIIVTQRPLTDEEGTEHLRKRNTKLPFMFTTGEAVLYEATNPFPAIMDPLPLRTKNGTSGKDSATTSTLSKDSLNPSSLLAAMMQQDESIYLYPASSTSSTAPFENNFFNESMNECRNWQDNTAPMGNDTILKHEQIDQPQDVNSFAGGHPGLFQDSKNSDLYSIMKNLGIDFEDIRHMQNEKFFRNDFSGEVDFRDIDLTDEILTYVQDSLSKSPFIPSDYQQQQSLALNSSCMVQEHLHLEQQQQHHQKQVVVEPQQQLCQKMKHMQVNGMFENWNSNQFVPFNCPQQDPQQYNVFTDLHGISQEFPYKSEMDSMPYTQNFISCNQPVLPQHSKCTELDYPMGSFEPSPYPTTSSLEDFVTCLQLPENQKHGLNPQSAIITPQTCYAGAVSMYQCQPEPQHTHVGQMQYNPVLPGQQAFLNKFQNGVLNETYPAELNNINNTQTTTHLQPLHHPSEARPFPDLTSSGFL

The target of assay [16] is Peroxisome proliferator-activated receptor gamma (Homo sapiens) (UniProt P37231). Nature of the assay: qHTS assay to identify small molecule agonists of the peroxisome proliferator-activated receptor gamma (PPARg) signaling pathway (AID 743094; active = well fitted activation curve with a large enough effect in the signal ratio in the repeat runs, not every such curve was filed as active; the % refers to the signal ratio). In a few lines:
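Stably transfected HEK293H cells (GeneBLAzer PPARg UAS-bla) were incubated with test substances for 17 h at 37C after a 5 h pre-incubation; beta-lactamase activity was then detected by FRET substrate fluorescence.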

The target in assay [17] is Peroxisome proliferator-activated receptor delta (Homo sapiens) (UniProt Q03181). Nature of the assay: qHTS assay to identify small molecule agonists of the peroxisome proliferator-activated receptor delta (PPARd) signaling pathway (AID 743212; calls by dose curve; note: potency is the fitted concentration of half-maximal effect). In a few lines: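 A PPARd-bla HEK293H line with beta-lactamase under an Upstream Activator Sequence is treated with compounds at 37 C. Substrate loading for 2 h at room temperature precedes the fluorescence measurement.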

Assay [18] concerns the target Peroxisome proliferator-activated receptor gamma (Homo sapiens) (UniProt P37231). The experiment in a line: qHTS assay to identify small molecule antagonists of the peroxisome proliferator-activated receptor gamma (PPARg) signaling pathway (AID 743191; calls by dose curve; note: series mostly up to about 63 µM; nearly all actives have a fitted effect of over 30% in size). In a few lines: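 GeneBLAzer PPARg UAS-bla HEK293H cells carrying a UAS-driven beta-lactamase reporter were plated at 3000 cells/well, preincubated 5 h at 37C, then given compound for 17 h at 37C; LiveBLAzer B/G FRET substrate was read after 1 h at room temperature.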

In assay [19] the target is Bile acid receptor (Homo sapiens) (UniProt Q96RI1). The experiment in a line: qHTS assay to identify small molecule antagonists of the farnesoid-X-receptor (FXR) signaling pathway (AID 743217; active = well fitted inhibition curve with a large enough effect in the signal ratio in the repeat runs, not every such curve was filed as active; the % refers to the signal ratio; note: potency is the fitted concentration of half-maximal effect). The essentials:
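Beta-lactamase reporter under UAS control in HEK 293T cells; compound exposure 16 h at 37 °C in the presence of chenodeoxycholic acid (50 uM final); signal from B/G FRET substrate after 2 h at room temperature.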

Inconclusive results are not listed. The source made the active and inactive calls. Unless noted, calls come from the whole dose curve; as a rule, active = well fitted curve in the direction sought with a large enough effect in the repeat runs; inconclusive = weak or mixed curves; inactive = no such curve, though single readings can be large; an effect the other way counts as inactive or inconclusive.

Sequence of Vitamin D3 receptor (Homo sapiens) (P11473 whole entry, looked up): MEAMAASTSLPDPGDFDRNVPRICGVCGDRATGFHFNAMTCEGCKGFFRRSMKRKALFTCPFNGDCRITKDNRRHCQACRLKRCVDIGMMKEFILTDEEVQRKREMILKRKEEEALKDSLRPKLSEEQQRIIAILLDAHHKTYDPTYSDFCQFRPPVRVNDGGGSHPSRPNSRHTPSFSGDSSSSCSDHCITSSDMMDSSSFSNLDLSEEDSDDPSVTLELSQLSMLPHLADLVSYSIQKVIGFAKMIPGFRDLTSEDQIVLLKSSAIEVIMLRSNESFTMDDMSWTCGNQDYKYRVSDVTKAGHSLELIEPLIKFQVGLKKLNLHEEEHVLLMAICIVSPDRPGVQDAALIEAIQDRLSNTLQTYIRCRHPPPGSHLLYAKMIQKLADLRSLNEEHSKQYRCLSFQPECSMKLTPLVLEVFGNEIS
Sequence of Peroxisome proliferator-activated receptor gamma (Homo sapiens) (P37231 whole entry, looked up): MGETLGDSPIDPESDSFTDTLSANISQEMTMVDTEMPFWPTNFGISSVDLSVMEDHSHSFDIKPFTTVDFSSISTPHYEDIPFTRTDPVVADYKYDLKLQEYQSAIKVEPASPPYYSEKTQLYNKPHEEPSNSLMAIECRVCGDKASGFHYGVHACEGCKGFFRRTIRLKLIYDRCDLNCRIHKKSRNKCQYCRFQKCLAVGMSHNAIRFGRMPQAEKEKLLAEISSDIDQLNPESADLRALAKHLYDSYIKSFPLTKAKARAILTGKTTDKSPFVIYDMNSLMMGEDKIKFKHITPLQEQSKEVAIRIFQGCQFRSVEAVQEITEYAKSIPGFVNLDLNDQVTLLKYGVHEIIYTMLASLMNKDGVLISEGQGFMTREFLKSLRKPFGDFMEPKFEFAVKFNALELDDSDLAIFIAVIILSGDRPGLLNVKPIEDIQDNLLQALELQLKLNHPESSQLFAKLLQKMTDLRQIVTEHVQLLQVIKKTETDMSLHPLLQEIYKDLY

Turning to `O=C1NC(=O)[C@@H]2CC=CC[C@H]12`, the Potency result in [1], in assay [2], in assay [3], in assay [4], in [5] and in [6] was “inactive” in each case. The Potency entry in assay [8], in [9], in assay [10] and in assay [11] was “inactive” each time. Further, the Potency in assay [7] is 21.9 µM (active).

With `CCCCCCC1CCCC(=O)O1` (stereo unspecified), the Potency result in assay [1], in assay [2], in assay [12], in assay [3], in [4] and in assay [13] was “inactive” throughout. Also, the Potency entry in [5], in assay [6], in assay [14], in [7], in [9] and in [11] was “inactive” in each case.

Take `O=c1c(O)c(-c2ccc(O)cc2O)oc2cc(O)cc(O)c12`: the Potency result in assay [15], in assay [16], in [2], in [3], in assay [17] and in assay [7] was “inactive” throughout. Further, the Potency entry in assay [8] and in assay [9] was “inactive” in each case.

Take `COc1cc2nc(N3CCN(C(=O)c4ccco4)CC3)nc(N)c2cc1OC`: the Potency result in [16], in [18], in assay [2], in assay [3], in assay [4] and in assay [13] was “inactive” in each case. In addition, the Potency result in assay [5], in assay [17], in assay [14], in assay [7] and in [9] was “inactive” in each case.

Take `CNC(=O)c1ccccc1Sc1ccc2c(/C=C/c3ccccn3)n[nH]c2c1`: the values for the Potency in [15] and in assay [6] were 3.76 µM (active) and 18.8 µM (active), respectively. Also, the Potency result in assay [1], in [3], in assay [4] and in [13] was “inactive” in each case.

Regarding `O=S(=O)(O)c1ccc(Nc2nc(Nc3ccc(/C=C/c4ccc(Nc5nc(Nc6ccc(S(=O)(=O)O)cc6)nc(N(CCO)CCO)n5)cc4S(=O)(=O)O)c(S(=O)(=O)O)c3)nc(N(CCO)CCO)n2)cc1`, the Potency entry in assay [15], in [2], in [3], in assay [4], in [5] and in assay [6] was “inactive” throughout. For the same compound, in assay [9], the Potency result is “inactive”. The Potency in assay [17] is 33.1 µM (active); in assay [8] it was 33.1 µM (active); in assay [10] it was 13.2 µM (active).

In the case of `CCCC(=O)OCOC(=O)C1=C(C)NC(C)=C(C(=O)OC)C1c1cccc(Cl)c1Cl` (stereo unspecified), the Potency result in assay [18], in assay [2], in [3], in assay [4], in [13] and in [5] was “inactive” in each case. For the same compound, the Potency entry in assay [7], in [9], in [10] and in assay [11] was “inactive” each time.

On to `C#C[C@]1(OC(C)=O)CC[C@H]2[C@@H]3CCC4=C/C(=N/O)CC[C@@H]4[C@H]3CC[C@@]21CC`, for which the Potency result in assay [15], in [1], in [17], in [6], in assay [14] and in assay [8] was “inactive” throughout. Further, the Potency in [3] was 29.8 µM (active).

With `O=S(=O)(O)c1ccccc1/C=C/c1ccc(-c2ccc(/C=C/c3ccccc3S(=O)(=O)O)cc2)cc1`, the Potency entry in assay [15], in assay [2], in assay [3], in assay [4], in assay [5] and in assay [7] was “inactive” throughout. Besides, the Potency entry in assay [9] is “inactive”. Further, the Potency in assay [8] was 31.3 µM (active).

For `Fc1ccc(C(c2ccc(F)cc2)N2CCNCC2)cc1`, the Potency in [2] is 26.6 µM (active); in assay [3] it was 16.8 µM (active); in assay [4] it was 15 µM (active); in assay [5], 7.5 µM (active); in [6] it was 15 µM (active); in assay [19], 29.8 µM (active). The Potency is 11.9 µM (active) in [7] and 26.6 µM (active) in assay [9]. Moreover, the Potency entry in assay [8] and in assay [10] was “inactive” each time.

`CN(C)CCN1CCN(c2cccc(Cl)c2)C1=O`: the Potency result in assay [2], in assay [12], in assay [3], in [4], in assay [13] and in [5] was “inactive” in each case. Further, the Potency entry in assay [17], in assay [6], in assay [14], in assay [7], in assay [9] and in assay [10] was “inactive” in each case. In addition, the Potency entry in [11] is “inactive”.
